Measurements: PubChem BioAssay (NCI)
The panel holds about 83,000 compounds, 20% with a hit somewhere; the sample as a whole holds those more often.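 Assay: single dose, 48 h. Readout: percent growth (0 = no net growth; negative = cell death). Active: <10.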 Calls of active or inactive are those of the source.

Tests used:
Assay in all cases: NCI-60 one-dose screen, 48 h (100 = growth as untreated, 0 = no growth, -100 = all killed)
Details in all cases: 10 µM unless noted
SK-MEL-2 melanoma = system: SK-MEL-2 melanoma
EKVX NSCLC = system: EKVX NSCLC
SN12C renal = system: SN12C renal
UO-31 renal = system: UO-31 renal
TK-10 renal = system: TK-10 renal
ACHN renal = system: ACHN renal
CAKI-1 renal = system: CAKI-1 renal
A498 renal = system: A498 renal
CCRF-CEM leukemia = system: CCRF-CEM leukemia
MOLT-4 leukemia = system: MOLT-4 leukemia

Measured: growth

c1ccc([P+](c2ccccc2)(c2ccccc2)c2ccc3c4ccc([P+](c5ccccc5)(c5ccccc5)c5ccccc5)c5cccc(c6cccc2c63)c54)cc1
active: A498 renal -11.3%
inactive: SK-MEL-2 melanoma 18.6% | EKVX NSCLC 12.8% | SN12C renal 10.5% | UO-31 renal 39.4% | TK-10 renal 52.2% | ACHN renal 41.3% | CAKI-1 renal 40.3% | CCRF-CEM leukemia 26.5%

CCOC(=O)C1=C(c2ccccc2)N=C2SC=C(c3ccc(Cl)cc3)N2C1c1ccc(Br)cc1 (stereo not drawn)
inactive: SK-MEL-2 melanoma 96.4% | EKVX NSCLC 73.9% | SN12C renal 84.5% | UO-31 renal 73.2% | TK-10 renal 103% | ACHN renal 87.3% | CAKI-1 renal 61.3% | A498 renal 46.7% | CCRF-CEM leukemia 78.4%

COc1ccccc1N1CCCCC1
inactive: SK-MEL-2 melanoma 104% | EKVX NSCLC 98.1% | SN12C renal 93.9% | UO-31 renal 98.9% | TK-10 renal 95% | ACHN renal 103% | CAKI-1 renal 97.8% | A498 renal 83.9% | CCRF-CEM leukemia 108% | MOLT-4 leukemia 100%

N#CC1=C(N)Oc2c(sc3c(Br)cccc23)C1c1ccc(Cl)cc1 (stereo not drawn)
active: SK-MEL-2 melanoma -2.16% | MOLT-4 leukemia 3.26%
inactive: EKVX NSCLC 34.3% | SN12C renal 30% | UO-31 renal 34.2% | TK-10 renal 37.8% | ACHN renal 43.6% | CAKI-1 renal 39.3% | A498 renal 16.3% | CCRF-CEM leukemia 13.7%

Nc1n[nH]c2cccc(C#Cc3cccc(NC(=O)c4cc(F)cc(C(F)(F)F)c4)c3)c12
inactive: SK-MEL-2 melanoma 63.2% | EKVX NSCLC 92.8% | SN12C renal 53.1% | UO-31 renal 36.8% | TK-10 renal 111% | ACHN renal 64.7% | CAKI-1 renal 104% | A498 renal 57.1% | CCRF-CEM leukemia 43%

COc1ccc(/C=C(\C#N)n2nnc3cc(F)c(F)cc32)cc1
inactive: SK-MEL-2 melanoma 50.9% | EKVX NSCLC 51.9% | SN12C renal 58.9% | UO-31 renal 52.8% | TK-10 renal 72.4% | ACHN renal 55.4% | CAKI-1 renal 54.4% | A498 renal 76.2% | CCRF-CEM leukemia 24.3%

Cc1ccc2c(n1)C(=O)C(Br)=C(C1CCCC1)C2=O
inactive: SK-MEL-2 melanoma 112% | EKVX NSCLC 98.9% | SN12C renal 95.2% | UO-31 renal 78.3% | TK-10 renal 120% | ACHN renal 77.9% | CAKI-1 renal 90.8% | A498 renal 108% | CCRF-CEM leukemia 26.2%

CCOC(=O)c1ccc(NC(=O)c2nc(-c3cc(OC)c(OC)c(OC)c3)n(-c3ccc(Cl)cc3)n2)cc1
inactive: SK-MEL-2 melanoma 85.9% | EKVX NSCLC 94% | SN12C renal 85.2% | UO-31 renal 58.8% | TK-10 renal 93.3% | ACHN renal 94.1% | CAKI-1 renal 80.7% | A498 renal 86% | CCRF-CEM leukemia 90%

C=CCn1c(C)nc2ccc(Nc3nc(Nc4ccc5nc(C)n(CC=C)c5c4)c4ccccc4n3)cc21
active: SK-MEL-2 melanoma -83.8% | EKVX NSCLC 2.58% | SN12C renal -74.9% | UO-31 renal -91.4% | TK-10 renal -88.5% | ACHN renal -80% | CAKI-1 renal -24.1% | CCRF-CEM leukemia -20.8%
inactive: A498 renal 99.5%

O=C(O)c1cn(C2CC2)c2cc(N3CCN(C(=O)N(c4ccccc4)c4nc(-c5ccccc5)cs4)CC3)c(F)cc2c1=O
active: SK-MEL-2 melanoma -18.3% | SN12C renal 1.06% | UO-31 renal 5.23% | ACHN renal -79.1% | CAKI-1 renal 6.68% | A498 renal 3.2%
inactive: EKVX NSCLC 16.9% | TK-10 renal 38.3% | CCRF-CEM leukemia 10.9%

COc1ccc2c(c1OC)CO[C@@H]2[C@H]1c2c(cc3c(c2OC)OCO3)CCN1S(=O)(=O)c1cn(C)cn1
active: A498 renal -21.3%
inactive: SK-MEL-2 melanoma 36.3% | EKVX NSCLC 45.6% | SN12C renal 41.1% | UO-31 renal 46.2% | TK-10 renal 54.1% | ACHN renal 36.6% | CAKI-1 renal 31.7% | CCRF-CEM leukemia 21.4%

O=C1c2ccccc2-c2c1c1c(=O)[nH]c3ccccc3c1n2Cc1ccccc1
active: CAKI-1 renal 2.5% | A498 renal 0.459%
inactive: SK-MEL-2 melanoma 75.2% | EKVX NSCLC 51.9% | SN12C renal 69.9% | UO-31 renal 78.3% | TK-10 renal 75.7% | ACHN renal 46.6% | CCRF-CEM leukemia 87.4%

O=C(Nc1nc(-c2ccc(Cl)cc2)nc2c1sc(=S)n2-c1ccccc1)C(F)(F)F
inactive: SK-MEL-2 melanoma 43.3% | EKVX NSCLC 55% | SN12C renal 57% | CAKI-1 renal 20.2% | CCRF-CEM leukemia 72.2% | MOLT-4 leukemia 82.6%
active: UO-31 renal -41.9% | TK-10 renal -31.9% | ACHN renal -48.5% | A498 renal -8.62%

Fc1cccc(Oc2ccc(Nc3ncnc4ccc(OCCCN5CCOCC5)cc34)cc2Cl)c1
inactive: SK-MEL-2 melanoma 93.3% | EKVX NSCLC 20.7% | SN12C renal 82.9% | UO-31 renal 30.4% | TK-10 renal 26.4% | ACHN renal 32.3% | CAKI-1 renal 30.4% | CCRF-CEM leukemia 58.8%
active: A498 renal -4.84%

COc1ccc(/C=C/C(=O)c2ccc(Nc3ccnc4cc(Cl)ccc34)cc2)cc1
active: CCRF-CEM leukemia -52.1%
inactive: SK-MEL-2 melanoma 64.1% | EKVX NSCLC 85.8% | SN12C renal 97.8% | UO-31 renal 90% | TK-10 renal 141% | ACHN renal 98.8% | CAKI-1 renal 85.1% | A498 renal 115%

Ic1ccc(OCCCCn2ccnc2)cc1
inactive: SK-MEL-2 melanoma 80.7% | EKVX NSCLC 62.1% | SN12C renal 76.6% | UO-31 renal 63.8% | TK-10 renal 45.3% | ACHN renal 59.4% | CAKI-1 renal 70% | A498 renal 36.2% | CCRF-CEM leukemia 55.1%

CCc1ccc(CCCC(=O)O)cc1
inactive: SK-MEL-2 melanoma 103% | EKVX NSCLC 96.3% | SN12C renal 93.7% | UO-31 renal 92.1% | TK-10 renal 99.9% | ACHN renal 101% | CAKI-1 renal 94% | A498 renal 95% | CCRF-CEM leukemia 104%

O=c1c2cccc3c(N4CCCC4)ccc(c32)c2nc3ccccc3n12
inactive: SK-MEL-2 melanoma 113% | EKVX NSCLC 75.9% | SN12C renal 64.8% | UO-31 renal 56.2% | TK-10 renal 87.6% | ACHN renal 52.3% | CAKI-1 renal 51.3% | A498 renal 38% | CCRF-CEM leukemia 53.7%

CCOc1nc(-c2ccccc2)cc2c(O)c(C(=O)N/N=C/c3ccccc3)[nH]c(=O)c12
inactive: SK-MEL-2 melanoma 36.5% | EKVX NSCLC 96.1% | SN12C renal 110% | UO-31 renal 93.2% | TK-10 renal 151% | ACHN renal 107% | CAKI-1 renal 104% | A498 renal 91.3% | CCRF-CEM leukemia 106%

CCOC(=O)c1cc2c(n1C)-c1nc(NC(C)=O)sc1CCC2
inactive: SK-MEL-2 melanoma 89.9% | EKVX NSCLC 60.7% | SN12C renal 81.9% | UO-31 renal 43.2% | TK-10 renal 138% | ACHN renal 86.7% | CAKI-1 renal 76.4% | A498 renal 53.2% | CCRF-CEM leukemia 73.8%

COC(=O)c1c2c(c(C)[n+]([O-])c1C)C(=O)C(NCc1cccc(OC)c1)=CC2=O
active: SN12C renal 2.9%
inactive: SK-MEL-2 melanoma 64.3% | EKVX NSCLC 57.2% | UO-31 renal 76.8% | TK-10 renal 104% | ACHN renal 47.8% | CAKI-1 renal 55.7% | A498 renal 108% | CCRF-CEM leukemia 16.3%

COC1=CC(c2ccc[nH]2)=N/C1=C\c1[nH]c(C)c(CC(=O)NCc2ccccc2)c1C
active: UO-31 renal -17.4% | ACHN renal 8.33% | CAKI-1 renal 1.97% | A498 renal -5.8%
inactive: SK-MEL-2 melanoma 16.7% | EKVX NSCLC 21.1% | SN12C renal 29.1% | TK-10 renal 24.9% | CCRF-CEM leukemia 22.4%

CCCCCOC(=O)c1c(C)[nH]c(/C=C2\N=C(c3ccc[nH]3)C=C2OC)c1C
active: SK-MEL-2 melanoma -71.2% | SN12C renal 3.4% | UO-31 renal -69.6% | TK-10 renal 4.49% | ACHN renal -72.3% | CAKI-1 renal -17.3% | A498 renal -21% | CCRF-CEM leukemia -13.2% | MOLT-4 leukemia 9.58%
inactive: EKVX NSCLC 12.5%

O=S(=O)(Nc1ccc(F)cc1F)c1ccc(-c2cnc(C3CC3)o2)cc1
active: A498 renal -3.02%
inactive: SK-MEL-2 melanoma 36.7% | EKVX NSCLC 41.1% | SN12C renal 42.9% | UO-31 renal 40% | TK-10 renal 67.2% | ACHN renal 38.5% | CAKI-1 renal 25% | CCRF-CEM leukemia 19.3%

Cc1ccc(C(=O)c2ccc(CC(=O)N/N=C/c3ccccc3O)n2C)cc1
inactive: SK-MEL-2 melanoma 89.6% | EKVX NSCLC 82.8% | SN12C renal 89.8% | UO-31 renal 40.6% | TK-10 renal 85.1% | ACHN renal 53.2% | CAKI-1 renal 64.5% | A498 renal 82% | CCRF-CEM leukemia 54.1%

CC(C)c1ccc(-n2c(=S)[nH]c3sc4cc(O)ccc4c3c2=O)cc1
inactive: SK-MEL-2 melanoma 121% | EKVX NSCLC 103% | SN12C renal 99.5% | UO-31 renal 77% | TK-10 renal 123% | ACHN renal 99% | CAKI-1 renal 91.7% | A498 renal 61.5% | CCRF-CEM leukemia 103%
